An excerpt weighted towards active compounds, which were near 2.4% of everything screened.
Rango dissoc inh: inhibition of RanGTP-driven Rango-importin beta dissociation. O95149+P62826. Biochemical FRET Rango-importin beta, RanGTP-induced dissociation. Potency, µM (top dose mostly 46.1 µM), inactives show at the top dose activity change, negative = inhibition. 340,000 compounds, 0.071% hits. AID 540253; calls by dose curve; note: % of control where 0% means no effect; nearly all actives have a fitted effect of over 45% in size
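Rango FRET biosensor (snurportin-1 IBB flanked by N-terminal EYFP and C-terminal CFP10) at 0.1 uM, with 0.25 uM importin beta in PBS, 1mM DTT, 0.02% Tween-20, 0.1% BSA. 0.6 uM Ran, 2mM GTP and 0.2 uM RCC1 were then added for 45 min at room temperature. Inhibition read as loss of FRET rise.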
ALOX12 inh: inhibitors of human 12S-lipoxygenase ALOX12 | 580,000 compounds, 1.1% hits | purified 12hLO, xylenol orange hydroperoxide absorbance | Potency, µM (top dose mostly 108 µM), inactives show top-dose activity change, negative = inhibition, hits mostly inhibitors | P18054; note: % is set by controls: 0 for no effect and ±100 for the full control effect
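Purified human 12hLO (150 nM final) in 25 mM Hepes, 0.01% Triton X-100, pH 7.0 was preincubated 15 min at room temperature with compound. Then 40 uM arachidonic acid was added, 30 min. Hydroperoxide was read by Fe-XO absorbance ratio 573/405 nm.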
Rango-impB inh: prevents formation of the Rango-importin beta complex | Q14974 | Rango CFP/YFP FRET sensor + importin beta, 45 min | Potency, µM (series often up to 92.2 µM), without a hit: at the highest dose inhibition of complex formation | 340,000 compounds, 0.031% hits | AID 540263; calls by dose curve;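 note: 0% = DMSO wells and 100% = buffer wells lacking importin beta; nearly all actives have a fitted effect of over 15% in size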
Target sequence (Q14974 whole entry, looked up): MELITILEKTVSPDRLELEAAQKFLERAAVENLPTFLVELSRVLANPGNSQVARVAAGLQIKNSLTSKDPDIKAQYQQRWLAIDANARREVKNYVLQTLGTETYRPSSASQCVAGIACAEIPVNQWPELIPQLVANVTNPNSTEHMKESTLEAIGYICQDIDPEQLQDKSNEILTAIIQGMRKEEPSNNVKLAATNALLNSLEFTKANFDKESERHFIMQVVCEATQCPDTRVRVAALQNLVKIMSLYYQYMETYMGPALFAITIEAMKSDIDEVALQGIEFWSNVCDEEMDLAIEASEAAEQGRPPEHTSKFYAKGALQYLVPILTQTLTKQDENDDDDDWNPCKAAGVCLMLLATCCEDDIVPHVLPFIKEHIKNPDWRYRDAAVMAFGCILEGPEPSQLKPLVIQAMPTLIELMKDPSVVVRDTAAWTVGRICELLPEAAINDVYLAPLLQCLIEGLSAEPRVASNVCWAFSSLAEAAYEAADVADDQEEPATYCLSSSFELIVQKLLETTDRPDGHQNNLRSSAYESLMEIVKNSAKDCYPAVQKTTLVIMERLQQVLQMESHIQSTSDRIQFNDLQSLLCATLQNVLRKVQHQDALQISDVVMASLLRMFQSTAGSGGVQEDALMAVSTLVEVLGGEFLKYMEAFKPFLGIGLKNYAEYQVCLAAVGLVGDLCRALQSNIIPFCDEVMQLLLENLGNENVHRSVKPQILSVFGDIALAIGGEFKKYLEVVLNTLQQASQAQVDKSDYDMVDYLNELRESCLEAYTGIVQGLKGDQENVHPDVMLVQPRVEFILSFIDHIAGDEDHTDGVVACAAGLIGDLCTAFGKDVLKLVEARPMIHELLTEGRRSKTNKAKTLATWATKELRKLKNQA
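Inhibition scored from the CFP 486 nm/YFP 530 nm FRET ratio 45 min after adding 0.125 microM importin beta to 50 nM Rango biosensor preincubated 5 min with compound (room temperature, PBS with DTT, Tween-20, BSA). No-importin wells as positive control.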
ClpP mod: qHTS Assay for Activators of ClpP; purified B. subtilis ClpP, FRET peptide cleavage, 20 min; Potency, µM (highest dose often 57.5 µM), for the others: at the top dose activity change, negative = active; 340,000 compounds, 1.9% hits; AID 651965, 2013; active = well fitted falling curve with a large enough effect; inconclusive = small, poorly fitted or top-dose-only effect; inactive = no such curve, though single readings can be large or run the other way; note: the source files actives as falling curves though it sought activators and does not explain the sign; nearly all actives have a fitted effect of over 65% in size
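Buffer: 100 mM Tris/HCl pH8, 100 mM KCl, 0.05% low protease BSA, 2.5% glycerol, 0.01% Tween-20. ClpP 10 microg/mL final; 20 min RT; delta FRET normalized to ADEP and DMSO controls.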
TSG101-PTAP inh: blocks PTAP/TSG101 interaction to inhibit HIV-1 budding; Q99816; Fluorescence polarization, FITC-PTAP peptide / Tsg101 binding; Potency, µM (highest dose often 115 µM), inactives show at the top dose activity change, negative = inhibition, usual class: inhibitors; 340,000 tested, under 10 active; AID 493005; active = well fitted inhibition curve with a large enough effect in the main read-out, with a control signal flat, not every such curve was filed as active; inconclusive = small, poorly fitted or top-dose-only effect, or effect the other way, or a change in a side signal; inactive = no such curve, though single readings can be large or run the other way; note: % of control where 0% means no effect
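Fluorescence polarization binding of Tsg101 binding domain (10 uM final) to FITC-labeled PTAP peptide (50 nM final) in HEPES pH 7.5 buffer with NaCl, Tween 20, EDTA, TCEP. Compounds added before peptide; binding 20 min at RT.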
TDP1 inh: TDP1 (human) enzyme inhibition | Q9NUW8 | recombinant TDP1, AlphaScreen DNA substrate cleavage | Potency, µM (series often up to 130 µM), for the others: at the highest dose activity change, negative = inhibition, hits mostly inhibitors | 350,000 compounds, 0.28% hits; note: % is set by controls: 0 for no effect and ±100 for the full control effect; nearly all actives have a fitted effect of over 40% in size
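Tdp1 1 nM final; 15 min RT w/ cpd; substrate 15 nM, 5 min; beads 10 ug/ml, 10 min; AlphaScreen read. Neg ctrl: no enzyme.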
* hit, by the source's call; [ ] = remark or other dose. Unless noted, calls come from the whole dose curve; as a rule, active = well fitted curve in the direction sought with a large enough effect; inconclusive = small, poorly fitted or top-dose-only effect, or another doubt; inactive = no such curve, though single readings can be large; an effect the other way counts as inactive or inconclusive. Potency is the fitted concentration of half-maximal effect.

For CN1CC(=O)N(C2CCNCC2)Cc2c(NC3CCCCC3O)ncnc21 (stereo unspecified) the results were ALOX12 inh 11.2µM*.
COc1ccc(CC(=O)N2CCN(c3ccc(C4=NNC(=O)CC4C)cc3)CC2)cc1 (stereo unspecified) was read as Rango dissoc inh -12.0%, ALOX12 inh 7.3%, Rango-impB inh 2.3%, ClpP mod 28.2µM*, TSG101-PTAP inh -1.0% and TDP1 inh -3.0%.
Cc1ccc(S(=O)(=O)n2cccc2/C=C/[N+](=O)[O-])cc1 was read as ALOX12 inh 35.5µM* and ClpP mod 1.0%.
CCOC(=O)c1cccn1C1C(=O)N(C)c2c(F)cccc21 (stereo unspecified) was read as ALOX12 inh -13.4%.
COc1cccc(NC(=O)C2CC(=O)Nc3ncnn32)c1 (stereo unspecified) was read as ALOX12 inh 29.1%.
CCCCCCCNC(=O)COc1ccc2c(c1)C(=O)CC(C)(C)O2 was read as Rango dissoc inh -9.1%, ALOX12 inh -0.4%, Rango-impB inh -1.2%, ClpP mod 28.2µM*, TSG101-PTAP inh -1.7% and TDP1 inh -2.2%.
COc1cccc(CNC2CC2)c1OCc1ccccc1 was read as ALOX12 inh 1.4%.
`Cn1c(N/N=C/c2c[nH]c3ccccc23)nc2ccccc21` gave Rango dissoc inh -3.1%, ALOX12 inh 44.7µM*, Rango-impB inh 0.5%, ClpP mod -8.6%, TSG101-PTAP inh -1.2% and TDP1 inh 12.2%.
COc1ccc(/C=C2\SC(=O)N(CCCC(=O)Nc3ccc(C(=O)O)cc3)C2=O)cc1 was read as ALOX12 inh inconclusive and ClpP mod -1.1%.
`c1cncc(-c2cc(NCc3cccs3)ncn2)c1` gave ALOX12 inh 39.8µM*.
For COc1ccc(-c2nnc(SCCS(=O)(=O)c3ccc(Br)cc3)o2)cc1 the results were ALOX12 inh 14.3%.
CCN(CC)c1ccc(/C=N/NC(=O)c2cc3ccccc3[nH]2)cc1 was read as Rango dissoc inh -23.6%, ALOX12 inh 10.2%, Rango-impB inh inconclusive, ClpP mod 4.1%, TSG101-PTAP inh -5.4% and TDP1 inh 7.0%.
Screening Cc1noc(C)c1CN1CC2(CCN(C(=O)c3cccc(F)c3)CC2)CC1=O returned ALOX12 inh -4.2%.
`Cc1ncc(CN2CCC(N3CCC(C(=O)NCc4ccccn4)CC3)CC2)s1` gave ALOX12 inh 44.2%.
`O=S(=O)(Nc1ccc(O)c2ccccc12)c1cccs1` gave Rango dissoc inh -4.4%, ALOX12 inh 31.6µM*, Rango-impB inh -1.0%, ClpP mod -0.5% and TSG101-PTAP inh 2.2%.
Screening O=C(Nc1cccc(-c2nnc3n2CCCCC3)c1)c1n[nH]c(=O)c2ccccc12 returned ALOX12 inh -7.4%.
CCNc1nc2ccccc2nc1C(C#N)S(=O)(=O)c1ccc(C)c(C)c1 (stereo unspecified) was read as ALOX12 inh 14.1µM*.
CC[C@H]1CN(S(=O)(=O)c2ccc(OC)cc2)CC[C@H]1CC(=O)Nc1nccs1 was read as ALOX12 inh -16.4%[176 µM].
O=c1[nH]c(=S)[nH]c2nc(-c3ccccc3)cnc12 was read as Rango dissoc inh -22.1%, ALOX12 inh -5.8%, Rango-impB inh 2.4% and TSG101-PTAP inh -2.0%.
For O=C(CC1CCCCC1)N(Cc1ccc2cc[nH]c2c1)C1CC1 the results were ALOX12 inh -27.0%.
For CN(C)c1cccc(C(=O)n2cc(C(=O)c3cc(F)ccc3O)cn2)c1 the results were Rango dissoc inh -1.8%, ALOX12 inh 0.0%, Rango-impB inh -3.3%, ClpP mod 47.9%, TSG101-PTAP inh -0.7% and TDP1 inh 7.4%.
COc1cc(OC)cc(-c2ncc3ccccn23)c1 was read as Rango dissoc inh 1.8%, ALOX12 inh 251.0%, Rango-impB inh -2.4%, ClpP mod 25.1µM*, TSG101-PTAP inh -3.0% and TDP1 inh 7.2%.
For COc1ccc(C2=Nc3ccccc3N(C(=O)c3ccc(C)cc3)C2C(=O)NCc2ccccc2)cc1 (stereo unspecified) the results were ALOX12 inh 3.55µM* and ClpP mod inconclusive.
Screening CCN(CC)Cc1c(C)[nH]c2ccc(NC(C)=O)cc2c1=O returned ALOX12 inh -10.0% and ClpP mod 4.0%.
CC(C)NCC(=O)NC12CC3CC(CC(C3)C1)C2 was read as Rango dissoc inh -11.8%, ALOX12 inh 375.9%, Rango-impB inh -3.6%, ClpP mod 15.8µM*, TSG101-PTAP inh 0.5% and TDP1 inh 3.6%.
Screening CN1c2cc(C(N)=O)ccc2C(=O)N2CCCCC21 (stereo unspecified) returned ALOX12 inh 25.8%.
Screening O=C(CSc1nnnn1-c1cccnc1)Nc1ccccc1F returned Rango dissoc inh 0.8%, ALOX12 inh 2.7%, Rango-impB inh 0.7%, ClpP mod 28.2µM*, TSG101-PTAP inh -5.4% and TDP1 inh 4.5%.
`CCCCCc1ccc(-c2ccc(C3CCC(CCCC)CC3)cn2)cc1` (stereo unspecified) gave ALOX12 inh -10.3%.
COC(=O)c1ccc(/C=C/c2ccc3cccc(OC)c3n2)cc1 was read as Rango dissoc inh inconclusive, ALOX12 inh -3.7%, Rango-impB inh inconclusive, ClpP mod 12.6µM*, TSG101-PTAP inh -2.9% and TDP1 inh -1.8%.
For Fc1ccc(/C=C2\CCCC3=C2N=C2SC=C(c4ccccc4)N2C3c2ccc(F)cc2)cc1 (stereo unspecified) the results were ALOX12 inh 22.4µM*.

Screening results from PubChem BioAssay.
